# PubChem BioAssay AID2568 (National Center for Advancing Translational Sciences (NCATS), 2010)
# Results filed as inconclusive are left out. Active and inactive are the calls of the source. Calls come from the whole dose curve.
# Target: Neuropeptide S receptor (Homo sapiens) (UniProt Q6W5P4)
# Assay: Confirmation Concentration-Response Assay for Antagonists of the Neuropeptide S Receptor: cAMP Signal Transduction, SAR for Probe
# Conditions: CHO-NPSR cells, cAMP TR-FRET, antagonist mode; series mostly up to 47.8 µM
# Source text: NIH Chemical Genomics Center [NCGC] NIH Molecular Libraries Probe Production centers Network [MLPCN] MLPCN Grant: X01-DA026210-01 Assay Submitter (PI): Heilig, Markus Alexander NCGC Assay Overview: Neuropeptide S receptor (NPSR), previously known as GPR154, is a recently de-orphanized G protein coupled receptor. Its endogenous ligand is the 20 amino acids peptide Neuropeptide S (NPS). […] NPS and its receptor are found in various tissues. Specifically they are highly expressed in brain areas that have been implicated in modulation of arousal, stress and anxiety. Central administration of NPS in mice produces an unusual profile of activity by inducing wakefulness and arousal, while at the same time suppressing anxiety. Therefore, NPSR may represent a novel drug target for the treatment of sleep and anxiety disorders. To identify NPSR antagonists, we developed a cell-based cAMP assay. NPS can stimulate the production of cAMP in Chinese hamster ovary cells stably expressing NPS receptor. This change in intracellular cAMP level can be detected by a homogeneous LANCE cAMP assay based on the TR-FRET (time resolved fluorescence resonance energy transfer) between a europium-labeled cAMP tracer complex and a cAMP-specific antibody labeled with Alexa Fluor 647. The europium-labeled cAMP tracer complex is formed by the tight interaction between Biotin-cAMP (b-cAMP) and streptavidin labeled with Europium-W8044 chelate (Eu-SA). Light pulse at 320 nm excites the europium of the cAMP tracer and the energy emitted is transferred to the Alexa molecule bound to the cAMP antibody, generating a TR-FRET signal at 665 nm. Residual energy from the europium will produce a light at 620 nm. The native unlabeled cAMP from cell lysates competes with the europium-cAMP tracer for antibody binding and reversely reduces the emission signal of Alexa by interrupting FRET between the two labeled molecules. Both emission signals from the FRET donor (620 nm) and the acceptor (665 nm) can be detected by a plate reader in the TRF mode. Expression of result in fluorescence ratio (665 nm/620 nm) helps to normalize differences due to cell density and reagent dispensing. This assay was successfully optimized to a 1536-well plate format. Select compounds from the primary screen (AID 1461) were chosen for confirmation based on potency, efficacy, SAR, and activity across other assays in PubChem and at NCGC. Other compounds are analogs of active compounds from the primary screen.
# NCGC Assay Protocol Summary: A Chinese hamster ovary (CHO) cell line stably expressing the NPS receptor (CHO-NPSR) was obtained from Dr. Heilig lab at NIAAA and maintained in F-12 Kaighn's media (Invitrogen, Carlsbad, CA, 21127) supplemented with 10 % FBS, 100 units/ml penicillin, 100 ug/ml streptomycin and 250 ug/ml geneticin at 37C, 5% CO2 in a humidified atmosphere. Before the assay, aliquots of cells were frozen and stored at -135C. The assay was performed in 1536-well format. Data are reported for both the ratio of the two emission wavelengths, and also for the component 'donor' channel, Em2=620. […] IC50 values were determined from concentration-response data modeled with the standard Hill equation. NPS 1536-well assay protocol: (1) Fresh or frozen CHO-NPSR cells were suspended in F-12 Kaighn's media supplemented with 10 % FBS, 100 units/ml penicillin and 100 ug/ml streptomycin. Cells were plated at 4 ul/well (1200 cells) to white, tissue culture treated 1536-well plates, and then cultured at 37C, 5 % CO2 for 16 to 30 hours. (2) Add 23 nl/well of compound in DMSO solution. The final titration for each compound was between 0.6 nM and 46 uM. (3) Add 1 ul of stimulation reagent (1X HBSS buffer, 5 mM HEPES, 0.1% BSA, 500 uM RO-201724 (Sigma-Aldrich, B8279), 1.5% Alexa 647-labeled anti-cAMP antibody (from Perkin Elmer), 100 nM NPS) (4) Incubation at 37C, 5 % CO2 for 60 min. (5) Add 1 ul/well detection reagent. […]
# Sequence of Neuropeptide S receptor (Homo sapiens) (Q6W5P4 whole entry, looked up): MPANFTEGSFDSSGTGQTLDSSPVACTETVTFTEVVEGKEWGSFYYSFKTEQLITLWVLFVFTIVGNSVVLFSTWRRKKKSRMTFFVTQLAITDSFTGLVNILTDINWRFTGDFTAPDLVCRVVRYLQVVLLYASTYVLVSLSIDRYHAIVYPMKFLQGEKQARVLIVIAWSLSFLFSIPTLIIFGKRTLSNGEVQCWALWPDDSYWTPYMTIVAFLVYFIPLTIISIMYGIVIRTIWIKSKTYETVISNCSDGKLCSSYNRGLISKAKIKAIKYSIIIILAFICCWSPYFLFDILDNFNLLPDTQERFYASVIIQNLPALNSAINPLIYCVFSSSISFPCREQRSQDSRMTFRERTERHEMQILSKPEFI
row,Compound,Potency
1,COc1ccc(C2c3c(nc(Cc4ccccc4)[nH]c3=O)Oc3ccc4ccccc4c32)cc1OC (centres undefined),inactive
2,COc1cccc(C2c3c(ncn(-c4ccc(NC(C)=O)cc4)c3=N)Oc3ccc4ccccc4c32)c1 (centres undefined),19.4 µM (active)
3,COc1cccc(C2c3c(ncn(-c4ccccc4-c4ccccc4)c3=N)Oc3ccc4ccccc4c32)c1 (centres undefined),38.7 µM (active)
4,COc1cccc(C2c3c(ncn(-c4ccc(C(C)(C)C)cc4)c3=N)Oc3ccc4ccccc4c32)c1 (centres undefined),15.4 µM (active)
5,COc1cccc(C2c3c(ncn(-c4cccc(C)c4)c3=N)Oc3ccc4ccccc4c32)c1 (centres undefined),12.2 µM (active)
6,COc1cccc(C2c3c(ncn(-c4cccc(Cl)c4)c3=N)Oc3ccc4ccccc4c32)c1 (centres undefined),15.4 µM (active)
7,Cn1cc(P(=O)(c2ccccc2)c2ccccc2)c2ccccc21,inactive
8,O=C(NCc1ccc(F)cc1)n1c(-c2ccccc2)c(P(=S)(c2ccccc2)c2ccccc2)c2ccccc21,inactive
9,COc1cccc(C2c3c(ncn(-c4ccccc4C(C)(C)C)c3=N)Oc3ccc4ccccc4c32)c1 (centres undefined),12.2 µM (active)
10,COc1cccc(C2c3c(ncn(-c4ccccc4Cl)c3=N)Oc3ccc4ccccc4c32)c1 (centres undefined),12.2 µM (active)
11,COc1ccc(C2C3=C(N=CN(CCN4CCOCC4)C3N)Oc3ccccc32)cc1OC (centres undefined),inactive
12,COc1cccc(C2c3c(ncn(-c4ccc(C#N)cc4)c3=N)Oc3ccc4ccccc4c32)c1 (centres undefined),15.4 µM (active)
13,COc1ccc(C2c3ccc4ccccc4c3Oc3ncn(CCN4CCOCC4)c(=N)c32)cc1OC (centres undefined),48.7 µM (active)
14,COc1cccc(C2c3c(ncn(-c4ccccc4SC)c3=N)Oc3ccc4ccccc4c32)c1 (centres undefined),7.72 µM (active)
15,COc1ccc(C2c3c(nc(CCc4ccccc4)[nH]c3=O)Oc3ccc4ccccc4c32)cc1OC (centres undefined),inactive
16,COc1ccc(C2c3c(N)nc(CCc4ccccc4)nc3Oc3ccc4ccccc4c32)cc1OC (centres undefined),48.7 µM (active)
17,Cc1c(P(=S)(c2ccccc2)c2ccccc2)c2ccccc2n1C(=O)Cc1ccccc1,inactive
18,COc1ccc(C2c3c(ncn(CCc4ccccc4)c3=N)Oc3ccc4ccccc4c32)cc1OC (centres undefined),24.4 µM (active)
19,C[n+]1cc(C(O)(c2ccccc2)c2ccccc2)n2ccccc21,inactive
